# From PubChem BioAssay (EPA / NIEHS)
# Several values for one entry are separate records, joined by “and”; a condition that tells them apart may be missing. Identical values can stand only once. Where a structure was tested more than once in an assay, its records may differ in their call. Activity calls are given as the source filed them. Rule for the calls: active = hit-call score of the fitted dose curve at least 0.9, where 1 is the maximum; inactive = score below 0.9.
# Key:
# [1] = read-out: Intercellular Adhesion Molecule 1 (ICAM1), ICAM1 (gene 3383); assay: BSK_hDFCGF_ICAM1: BioMAP Diversity Plus: hDFCGF Assay for Intercellular Adhesion Molecule 1 (ICAM1) Biomarker Activity (AID 2284287); settings: primary human foreskin fibroblasts
# Method in brief: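 ICAM-1 ELISA readout 24 h after dosing, DMSO as baseline, in human dermal foreskin fibroblast cultures. Cytotoxicity checked in parallel wells by SRB staining (0.1% SRB, 10% TCA fixation, 560 nm).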
# [2] = read-out: TIMP metallopeptidase inhibitor 2 (TIMP2), TIMP2 (gene 7077); assay: BSK_hDFCGF_TIMP2: BioMAP Diversity Plus: hDFCGF Assay for TIMP metallopeptidase inhibitor 2 (TIMP2) Biomarker Activity (AID 2284289); settings: primary human foreskin fibroblasts
# Method in brief: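 Primary human foreskin fibroblasts in the hDFCGF system, dosed for 24 h; TIMP-2 level measured by ELISA, fitted in the positive direction against DMSO; cytotoxicity checked in parallel by sulforhodamine B total protein staining.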
# [3] = read-out: Thrombomodulin, THBD (gene 7056); assay: BSK_LPS_Thrombomodulin: BioMAP Diversity Plus: LPS Assay for Thrombomodulin Biomarker Activity (AID 2284296); settings: primary human HUVEC with PBMC
# Method in brief: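 Thrombomodulin on the surface of LPS-activated endothelial/PBMC co-cultures was quantified by ELISA at 24 hours post-dosing, with DMSO as baseline. Parallel SRB total-protein staining flagged overt cytotoxicity.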
# [4] = IUF_NPC2c_oligodendrocyte_migration_120hr: Leibniz Research Institute for Environmental Medicine (IUF) 120-hour Neural Progenitor Cell Migration Assay for Oligodendrocyte Migration (NPC2c) (AID 2284297);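 note: O4-positive oligodendrocyte migration distance divided by radial glia migration distance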
# Method in brief: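 Human fetal neural progenitor spheres (0.3 mm) are plated on poly-D-lysine/laminin in N2 differentiation medium and exposed for 120 h, with half-medium renewal at day 3. Oligodendrocyte (O4+) migration distance comes from ICC imaging, normalised to radial glia migration.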
# [5] = IUF_NPC2a_radial_glia_migration_120hr: Leibniz Research Institute for Environmental Medicine (IUF) 120-hour Neural Progenitor Cell Migration Assay for Radial Glia Migration (NPC2a) (AID 2284298)
# Method in brief: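 Human fetal-cortex neural progenitor spheres (0.3 mm) plated on poly-D-lysine/laminin in N2 differentiation medium, exposed 120 h at 37C with half-medium renewal at day 3. Radial glia migration distance (um) measured from Hoechst-stained nuclei images; DMSO baseline.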
# [6] = read-out: CD40, CD40 (gene 958); assay: BSK_IMphg_CD40: BioMAP Diversity Plus: IMphg Assay for CD40 Biomarker Activity (AID 2284288); settings: primary human endothelial cells with macrophages
# Method in brief: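 ELISA read-out of cell-surface CD40 at 24 h in human venular endothelial cell/macrophage co-cultures. Activity fitted in the positive direction against DMSO; parallel SRB staining (560 nm) gauges overt cytotoxicity.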
# [7] = read-out: Interleukin-1 alpha (IL1a), IL1A (gene 3552); assay: BSK_IMphg_IL1a: BioMAP Diversity Plus: IMphg Assay for Interleukin-1 alpha (IL1a) Biomarker Activity (AID 2284290); settings: primary human endothelial cells with macrophages
# Method in brief: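 IL-1α is quantified by ELISA at 24 h in the endothelial/macrophage IMphg co-culture, with gain of signal fitted relative to DMSO. Parallel SRB total-protein staining flags overt toxicity.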
# [8] = read-out: E-selectin (Homo sapiens) (UniProt P16581); assay: BSK_IMphg_ESelectin: BioMAP Diversity Plus: IMphg Assay for Eselectin Biomarker Activity (AID 2284291); settings: primary human endothelial cells with macrophages
# Method in brief: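 Analysed against DMSO baseline in the positive fitting direction, this endpoint is an ELISA read of E-selectin. It comes from human venular endothelial cells co-cultured with macrophages, sampled 24 h post-dose.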
# [9] = BSK_IMphg_SRB: Viability Assessment in the BioMAP Diversity Plus: IMphg Assay (AID 2284292); settings: primary human endothelial cells with macrophages;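 note: measured one day after compound addition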
# Method in brief: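 SRB viability endpoint: cultures of human endothelial cells plus macrophages fixed with 10% TCA, stained with 0.1% SRB, read at 560 nm 24 h post-dosing. Only gain-of-signal fitted, relative to DMSO.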
# [10] = read-out: Macrophage colony-stimulating factor (MCSF), CSF1 (gene 1435); assay: BSK_IMphg_MCSF: BioMAP Diversity Plus: IMphg Assay for Macrophage colony-stimulating factor (MCSF) Biomarker Activity (AID 2284293); settings: primary human endothelial cells with macrophages
# Method in brief: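 M-CSF was measured by ELISA in human venular endothelial cell/macrophage co-cultures dosed for 24 hours. Sulforhodamine B staining of parallel cultures assessed cytotoxicity; data fitted against DMSO baseline.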
# Sequence of E-selectin (Homo sapiens) (P16581 whole entry, looked up): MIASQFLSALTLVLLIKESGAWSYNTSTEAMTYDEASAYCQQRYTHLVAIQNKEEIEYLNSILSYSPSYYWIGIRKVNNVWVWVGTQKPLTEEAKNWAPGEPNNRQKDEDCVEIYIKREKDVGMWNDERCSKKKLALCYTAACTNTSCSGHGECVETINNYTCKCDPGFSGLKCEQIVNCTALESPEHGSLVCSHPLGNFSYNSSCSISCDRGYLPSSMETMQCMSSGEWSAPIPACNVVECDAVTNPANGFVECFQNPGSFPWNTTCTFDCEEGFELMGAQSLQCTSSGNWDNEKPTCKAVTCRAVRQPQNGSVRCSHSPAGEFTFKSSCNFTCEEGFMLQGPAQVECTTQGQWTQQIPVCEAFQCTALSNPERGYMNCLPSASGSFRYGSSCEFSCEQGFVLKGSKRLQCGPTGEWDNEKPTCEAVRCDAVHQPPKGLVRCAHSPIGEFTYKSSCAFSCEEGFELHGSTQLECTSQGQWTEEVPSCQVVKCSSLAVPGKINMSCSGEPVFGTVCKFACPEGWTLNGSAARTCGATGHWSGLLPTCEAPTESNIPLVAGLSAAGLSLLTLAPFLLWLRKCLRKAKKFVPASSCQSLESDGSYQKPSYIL
compound,measurement,setting,value
O=C1NS(=O)(=O)c2ccccc21,outcome,[1],inactive
same,outcome,[2],inactive
same,AC50,[3],1.09 µM (active)
same,outcome,[3],inactive
same,outcome,[4],inactive
same,outcome,[5],inactive
O=C(O)C(F)(F)OC(F)(F)C(F)(F)OC(F)(F)C(F)(F)OC(F)(F)C(F)(F)C(F)(F)C(F)(F)F,AC50,[1],19.7 µM (active) and 17.2 µM (active)
same,AC50,[6],42.4 µM (active) and 40.9 µM (active)
same,AC50,[2],7.91 µM (active) and 7.94 µM (active)
same,AC50,[7],44.1 µM (active) and 22.4 µM (active)
same,AC50,[8],40.8 µM (active) and 31.9 µM (active)
same,AC50,[9],53.4 µM (active) and 51.8 µM (active)
same,outcome,[10],inactive
same,AC50,[3],45.8 µM (active) and 44.1 µM (active)
CN(Cc1cnc2nc(N)nc(N)c2n1)c1ccc(C(=O)N[C@@H](CCC(=O)O)C(=O)O)cc1,outcome,[1],inactive
same,outcome,[6],inactive
same,outcome,[2],inactive
same,outcome,[7],inactive
same,outcome,[8],inactive
same,outcome,[9],inactive
same,outcome,[10],inactive
same,outcome,[3],inactive
O=C(O)CCC(F)(F)C(F)(F)C(F)(F)C(F)(F)C(F)(F)C(F)(F)F,outcome,[1],inactive
same,outcome,[6],inactive
same,outcome,[2],inactive
same,AC50,[7],5.95 µM (active) and 16.4 µM (active) and 20.5 µM (active)
same,outcome,[8],inactive
same,outcome,[9],inactive
same,outcome,[10],inactive
same,outcome,[3],inactive
O=C(CCCN1CCC(O)(c2ccc(Cl)cc2)CC1)c1ccc(F)cc1,outcome,[4],inactive
same,AC50,[5],15.9 µM (active)
CN(CCO)S(=O)(=O)C(F)(F)C(F)(F)C(F)(F)C(F)(F)C(F)(F)C(F)(F)C(F)(F)C(F)(F)F,outcome,[1],inactive
same,outcome,[6],inactive
same,AC50,[2],30.1 nM (active) and 23.8 nM (active)
same,outcome,[7],inactive
same,outcome,[8],inactive
same,outcome,[9],inactive
same,outcome,[10],inactive
same,outcome,[3],inactive
Oc1c(Cl)cc(Cl)cc1Sc1cc(Cl)cc(Cl)c1O,AC50,[1],2.56 µM (active) and 2.73 µM (active)
same,AC50,[2],2.33 µM (active) and 1.67 µM (active)
same,outcome,[3],inactive
O=C(O)CCC(F)(F)C(F)(F)C(F)(F)C(F)(F)C(F)(F)F,outcome,[1],inactive
same,outcome,[6],inactive
same,outcome,[2],inactive
same,AC50,[7],9.45 µM (active)
same,outcome,[7],inactive
same,outcome,[8],inactive
same,outcome,[9],inactive
same,outcome,[10],inactive
same,outcome,[3],inactive
O=S(=O)(O)C(F)(F)C(F)(F)C(F)(F)C(F)(F)C(F)(F)C(F)(F)C(F)(F)C(F)(F)C(F)(F)C(F)(F)F,outcome,[1],inactive
same,AC50,[6],10.6 µM (active) and 6.06 µM (active)
same,outcome,[2],inactive
same,outcome,[7],inactive
same,outcome,[8],inactive
same,outcome,[9],inactive
same,outcome,[10],inactive
same,outcome,[3],inactive
C=CC(=O)OCCC(F)(F)C(F)(F)C(F)(F)C(F)(F)C(F)(F)C(F)(F)C(F)(F)C(F)(F)F,AC50,[1],1.19 µM (active)
same,outcome,[1],inactive
same,outcome,[6],inactive
same,outcome,[2],inactive
same,outcome,[7],inactive
same,outcome,[8],inactive
same,outcome,[9],inactive
same,outcome,[10],inactive
same,AC50,[3],2.94 µM (active)
same,outcome,[3],inactive
O=P(O)(O)CCC(F)(F)C(F)(F)C(F)(F)C(F)(F)C(F)(F)C(F)(F)F,outcome,[1],inactive
same,outcome,[6],inactive
same,outcome,[2],inactive
same,outcome,[7],inactive
same,outcome,[8],inactive
same,outcome,[9],inactive
same,outcome,[10],inactive
same,AC50,[3],0.219 µM (active)
same,outcome,[3],inactive
O=P(O)(O)CCC(F)(F)C(F)(F)C(F)(F)C(F)(F)C(F)(F)C(F)(F)C(F)(F)C(F)(F)F,AC50,[1],25.7 µM (active)
same,outcome,[1],inactive
same,outcome,[6],inactive
same,outcome,[2],inactive
same,outcome,[7],inactive
same,AC50,[8],37.8 µM (active) and 34.5 µM (active)
same,outcome,[9],inactive
same,outcome,[10],inactive
same,outcome,[3],inactive
CCCCCCCCCCCC,AC50,[1],11.7 µM (active) and 10.3 µM (active)
same,AC50,[2],12.6 µM (active) and 5.39 µM (active)
same,AC50,[3],35.4 µM (active)
same,outcome,[3],inactive
OCC(F)(F)C(F)(F)C(F)(F)C(F)(F)C(F)(F)C(F)(F)C(F)(F)C(F)(F)C(F)(F)C(F)(F)C(F)(F)F,outcome,[1],inactive
same,AC50,[6],1.35 µM (active)
same,outcome,[2],inactive
same,outcome,[7],inactive
same,AC50,[8],155 nM (active) and 396 nM (active)
same,outcome,[9],inactive
same,outcome,[10],inactive
same,outcome,[3],inactive
CC(C)c1c(C(=O)Nc2ccccc2)c(-c2ccccc2)c(-c2ccc(F)cc2)n1CC[C@@H](O)C[C@@H](O)CC(=O)O,outcome,[4],inactive
same,outcome,[5],inactive
Oc1ccc(Cc2ccccc2O)cc1,outcome,[1],inactive
same,outcome,[2],inactive
same,outcome,[3],inactive
O=C(CC(=O)C(F)(F)C(F)(F)C(F)(F)F)c1cccs1,outcome,[1],inactive
same,outcome,[6],inactive
same,AC50,[2],7.8 µM (active)
same,outcome,[2],inactive
same,AC50,[7],47.6 µM (active)
same,outcome,[7],inactive
same,AC50,[8],40.3 µM (active) and 42 µM (active)
same,AC50,[9],44.9 µM (active) and 39.7 µM (active)
same,outcome,[10],inactive
same,AC50,[3],55.5 µM (active) and 54.2 µM (active)
CC(=O)Nc1ccc(O)cc1,outcome,[4],inactive
same,outcome,[5],inactive
